Records with an inconclusive call do not appear. A number with no mark means an inactive call. Activity calls are given as the source filed them. Calls come from the whole dose curve; as a rule, active = well fitted cell-killing curve with a large enough effect; inconclusive = small, poorly fitted or top-dose-only effect; inactive = no such curve, though single readings can be large or run the other way.
Assay: qHTS of pediatric cancer cell lines to identify multiple opportunities for drug repurposing: Primary screen for LAN-5 cells (AID 1347100);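 for activity change, negative = cytotoxic: plate controls were DMSO neutral control for no effect and bortezomib positive control for full effect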
Conditions: LAN-5 neuroblastoma viability, CellTiter-Glo luminescence, 48 h; series mostly up to 46 µM; activity change, negative = cytotoxic: at the top concentration
In short: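 Viability after 48 h compound treatment at 37C, 500-1,000 cells/well, read as ATP luminescence with CellTiter-Glo. Primary screens used 11-point (MIPE, 0.78 nM-46 µM) or 8-point (NPC, 0.59 nM-46 µM) final concentrations; follow-up screens used 11-point dilutions.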
Potency is the fitted concentration of half-maximal effect.

Compound | Potency | activity change, negative = cytotoxic
Cc1ccc2c(Br)cc(Br)c(O)c2n1 | 11.9 µM (active) | 
CO[C@H]1C=CO[C@@]2(C)Oc3c(C)c(O)c4c(O)c(c(/C=N/N5CCN(C)CC5)c(O)c4c3C2=O)NC(=O)/C(C)=C\C=C[C@H](C)[C@H](O)[C@@H](C)[C@@H](O)[C@@H](C)[C@H](OC(C)=O)[C@@H]1C |  | -8.51%
O=C1OC2(c3ccccc31)c1cc(Br)c(O)c(Br)c1Oc1c2cc(Br)c(O)c1Br |  | -13.1%
Oc1c(Cl)cc(Cl)c(Cl)c1Cc1c(O)c(Cl)cc(Cl)c1Cl | 4.22 µM (active) | 
COc1ccc(C(=O)c2ccccc2O)c(O)c1 |  | 9.34%
Nc1nc(Cl)nc2c1ncn2[C@@H]1O[C@H](CO)[C@@H](O)[C@@H]1F | 0.335 µM (active) | 
CCc1oc2ccccc2c1C(=O)c1cc(I)c(O)c(I)c1 |  | -13.9%
CCOC(=O)[C@@](C)(N)Cc1ccc(O)c(O)c1 |  | -0.17%
CCN(CC)CCNc1ccc(CO)c2sc3ccccc3c(=O)c12 | 13.3 µM (active) | 
CCCCCCCCCCCCCC[N+](C)(C)Cc1ccccc1 | 21.1 µM (active) | 
CC[C@H](c1ccc(O)cc1)[C@@H](CC)c1ccc(O)cc1 |  | 0.991%
CN1CCN(CCC(=O)N2c3ccccc3Sc3ccc(C(F)(F)F)cc32)CC1 | 26.6 µM (active) | 
NC(N)=NN=C(/C=C/c1ccc([N+](=O)[O-])o1)/C=C/c1ccc([N+](=O)[O-])o1 | 2.11 µM (active) | 
C#C[C@]1(OC(C)=O)CC[C@H]2[C@@H]3CCC4=C/C(=N/O)CC[C@@H]4[C@H]3CC[C@@]21CC | 23.7 µM (active) | 
CCCCCN=C(N)N/N=C/c1c[nH]c2ccc(OC)cc12 | 26.6 µM (active) | 
CCCCNc1ccc(C(=O)OCCOCCOCCOCCOCCOCCOCCOCCOCCOC)cc1 |  | -25.7%
CCc1ccc(C(=O)C(C)CN2CCCCC2)cc1 (stereo unspecified) |  | -10.7%
CCCCc1cc2ccccc2c(OCCN(C)C)n1 |  | -12.9%
CC1(COc2ccc(CC3SC(=O)NC3=O)cc2)CCCCC1 (stereo unspecified) |  | -11%
CN1CCN(C2=Nc3cc(F)ccc3Cc3ccccc32)CC1 |  | -8.26%
C[C@H]1O[C@@H](O[C@H]2CC[C@@]3(C)[C@H](CC[C@@H]4[C@@H]3C[C@@H](O)[C@]3(C)[C@@H](C5=CC(=O)OC5)CC[C@]43O)C2)C[C@H](O)[C@@H]1O[C@H]1C[C@H](O)[C@H](O[C@H]2C[C@H](O)[C@H](O[C@@H]3O[C@H](CO)[C@@H](O)[C@H](O)[C@H]3O)[C@@H](C)O2)[C@@H](C)O1 | 0.237 µM (active) | 

Reference: PubChem BioAssay (NCATS)
